Data: PubChem BioAssay AID588852 (The Scripps Research Institute Molecular Screening Center, 2011)
In all, about 360,000 compounds went through this assay and about 4,600 (1.3%) were called active. The entries come from a sample that favours actives as a whole. Unmarked numbers belong to inactive results.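 How the source made its calls: active means percent inhibition above its own plate's cutoff, namely the mean of that plate's compound wells plus 3 SD; inactive means the rest.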

Target: Muscarinic acetylcholine receptor M1 (Homo sapiens) (UniProt P11229)
Test: CHRM1 blockers of acetylcholine calcium response – CHO-K1 cells, Fluo-8 calcium fluorescence, 1536-well, primary screen (AID 588852);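 further: peak over basal fluorescence ratio during 140 s after agonist addition; 0% = ACh EC80 plus DMSO and 100% = DMSO alone without agonist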
Conditions: CHO-K1 hM1, Fluo-8 calcium fluorescence, ACh EC80 antagonist; at 3 µM; stronger effect = higher value

Chain of Muscarinic acetylcholine receptor M1 (Homo sapiens) (P11229 whole entry, looked up): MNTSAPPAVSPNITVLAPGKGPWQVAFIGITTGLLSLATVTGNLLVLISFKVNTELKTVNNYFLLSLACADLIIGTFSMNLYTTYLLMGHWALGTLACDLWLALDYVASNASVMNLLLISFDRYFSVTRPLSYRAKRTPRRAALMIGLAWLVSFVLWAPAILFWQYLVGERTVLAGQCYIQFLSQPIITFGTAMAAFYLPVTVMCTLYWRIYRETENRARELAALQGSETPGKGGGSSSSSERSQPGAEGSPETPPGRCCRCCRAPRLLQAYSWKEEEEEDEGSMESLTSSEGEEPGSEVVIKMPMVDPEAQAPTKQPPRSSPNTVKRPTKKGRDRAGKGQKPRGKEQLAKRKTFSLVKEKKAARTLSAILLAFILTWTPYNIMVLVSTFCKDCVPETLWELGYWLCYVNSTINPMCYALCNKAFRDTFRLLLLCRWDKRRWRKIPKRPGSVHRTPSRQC

SMILES	inhibition
Cc1cc(Nc2cc(N3CCN(C)CC3)nc(Sc3ccc(NC(=O)C4CC4)cc3)n2)n[nH]1	-2.83%
COc1ccccc1-n1c(SCC(=O)Nc2cccc(C(=O)O)c2)nnc1-c1ccccc1O	-23.3%
CC1CCC2(CC1)NC(=O)N(CC(=O)NCc1ccco1)C2=O (stereo unspecified)	16.7%
CNS(=O)(=O)c1ccc(N2CCCC2=O)c([N+](=O)[O-])c1	-23.5%
COc1ccccc1CNC(=O)CCCn1c(=O)c2ccccc2n(CC(=O)NC2CCCC2)c1=O	-13.2%
Cc1nn(CCCC(=O)NCc2ccccc2Cl)c(=O)c2nccn12	-19.9%
CCCCNc1c(-c2cccc(Sc3ccc(OC)cc3)c2)nc2ccccn12	36.9% (active)
NCCCCC(C(=O)O)N(C(=O)OCc1ccccc1)C(=O)OCc1ccccc1 (stereo unspecified)	2.44%
Cc1ccc(CN2C(=O)N/C(=C/c3cc(C)n(-c4ccccn4)c3C)C2=O)cc1	-1.22%
C[C@@H]1CN([C@H](C)CO)C(=O)CCCn2nncc2CO[C@@H]1CN(C)S(=O)(=O)c1cccc(C#N)c1	-0.77%
COC(=O)CCCCC1=CCC2C(=O)C=C(O)C2C1 (stereo unspecified)	4.53%
Oc1cccc2cc(-c3ccncc3)cnc12	-21.3%
CCOC(=O)N1CCN(Cc2nc3cc(NC(C)=O)ccc3n2C)CC1	-2.65%
COc1ccccc1C(CNC(=O)c1cccc(S(=O)(=O)Nc2ccc(F)cc2)c1)N(C)C (stereo unspecified)	100% (active)
CCCCNC(=O)CSc1nc2ccc(NC(=O)CSc3nnc(COc4ccccc4C)n3C)cc2s1	-13.4%
Cc1cccc(-c2nc3ccc(C(=O)NCCN4CCN(C)CC4)cc3nc2-c2cccc(C)c2)c1	46.9% (active)
COc1ccccc1C1SCCN1C(=O)c1ccc([N+](=O)[O-])cc1 (stereo unspecified)	62% (active)
CCCCc1nc(NCc2ccccc2)c(C#N)c2c1CCCC2	-5.37%
COC(=O)c1ccc(CNC(=O)c2ccc(S(=O)(=O)N3CCCCCC3)cc2)cc1	-11.2%
CCOC(=O)c1nnn(CC(=O)Nc2cccc(F)c2)c1C(=O)OCC	-2.12%
FC(F)(F)Oc1ccccc1C(c1nnnn1C1CCCCC1)N1CCN(C/C=C/c2ccccc2)CC1 (stereo unspecified)	-18.7%
CCOC(=O)c1cc2cc(C)ccc2[nH]1	6.42%
CCN(C(=O)COC(=O)c1c(C)nn(-c2ccccc2)c1Cl)c1c(N)n(Cc2ccccc2)c(=O)[nH]c1=O	-4.94%
CCN(CC(=O)Nc1c(F)cccc1F)C(=O)Cc1cccs1	-16.3%
CS(=O)(=O)c1ccccc1C(=O)Nc1ccc2sccc2c1	-10.3%
O=C(Nc1cccc(Cl)c1)c1cc([N+](=O)[O-])ccc1N1CCN(CCO)CC1	-7.1%
